Legend:
Assay in all cases: thermal shift delta Tm vs DMSO control; higher = stronger stabilization (binding)
Conditions in all cases: 12.5 µM; protein concentration 2 µM
LOC_OS02G45750-cb003 = test system: LOC_OS02G45750-cb003
Method in brief: (§1)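 Rice kinase domain constructs were expressed in E. coli, purified, and tested by differential scanning fluorimetry with compound added in DMSO. Each well of a 96-well plate held 19.5 μl of 2 μM kinase in 100 mM potassium phosphate pH 7.5, 150 mM NaCl, 10% glycerol and 5 × SYPRO Orange, and fluorescence was read from 25°C to 95°C at 0.05°C/s. The melting temperature shift is the mean of triplicates, taken against protein with DMSO alone after Boltzmann fitting.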

LOC_OS02G54510-cb004 = test system: LOC_OS02G54510-cb004
Method in brief: as §1

LOC_OS03G04050-cb001 = test system: LOC_OS03G04050-cb001
Method in brief: as §1

LOC_OS03G12390-cb001 = test system: LOC_OS03G12390-cb001
Method in brief: as §1

LOC_OS03G27990-cb004 = test system: LOC_OS03G27990-cb004
Method in brief: as §1

LOC_OS03G50450-cb001 = test system: LOC_OS03G50450-cb001
Method in brief: as §1

LOC_OS03G50810-cb003 = test system: LOC_OS03G50810-cb003
Method in brief: as §1

LOC_OS04G35114-cb001 = test system: LOC_OS04G35114-cb001
Method in brief: as §1

LOC_OS04G38480-cb003 = test system: T1, LOC_OS04G38480-cb003
T1 sequence (whole entry): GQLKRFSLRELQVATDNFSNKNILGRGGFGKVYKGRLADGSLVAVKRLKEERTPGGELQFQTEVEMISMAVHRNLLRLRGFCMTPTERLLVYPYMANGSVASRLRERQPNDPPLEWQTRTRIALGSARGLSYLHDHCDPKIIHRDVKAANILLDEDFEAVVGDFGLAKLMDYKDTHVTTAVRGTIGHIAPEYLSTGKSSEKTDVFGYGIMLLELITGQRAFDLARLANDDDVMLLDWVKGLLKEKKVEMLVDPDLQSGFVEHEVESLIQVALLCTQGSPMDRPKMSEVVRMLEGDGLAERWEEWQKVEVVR
Method in brief: as §1

LOC_OS04G41100-cb001 = test system: T2, LOC_OS04G41100-cb001
T2 sequence (whole entry): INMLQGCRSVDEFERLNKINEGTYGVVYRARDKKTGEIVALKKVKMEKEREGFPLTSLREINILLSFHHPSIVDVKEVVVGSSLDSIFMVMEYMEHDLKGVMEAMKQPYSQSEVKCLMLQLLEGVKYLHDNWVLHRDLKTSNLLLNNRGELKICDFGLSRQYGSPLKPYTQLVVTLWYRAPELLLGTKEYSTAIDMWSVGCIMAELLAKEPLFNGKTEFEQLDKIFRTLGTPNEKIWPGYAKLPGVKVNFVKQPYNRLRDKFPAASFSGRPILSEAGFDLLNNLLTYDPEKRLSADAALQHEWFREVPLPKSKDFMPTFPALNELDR
Method in brief: as §1

| SMILES | thermal shift delta Tm (LOC_OS02G45750-cb003) [°C] | thermal shift delta Tm (LOC_OS02G54510-cb004) [°C] | thermal shift delta Tm (LOC_OS03G04050-cb001) [°C] | thermal shift delta Tm (LOC_OS03G12390-cb001) [°C] | thermal shift delta Tm (LOC_OS03G27990-cb004) [°C] | thermal shift delta Tm (LOC_OS03G50450-cb001) [°C] | thermal shift delta Tm (LOC_OS03G50810-cb003) [°C] | thermal shift delta Tm (LOC_OS04G35114-cb001) [°C] | thermal shift delta Tm (LOC_OS04G38480-cb003) [°C] | thermal shift delta Tm (LOC_OS04G41100-cb001) [°C] |
| --- | --- | --- | --- | --- | --- | --- | --- | --- | --- | --- |
| O=C(O)[C@]1(Cc2cccc(Nc3nccs3)n2)CC[C@@H](Oc2cccc(Cl)c2F)CC1 | 1.57 | 4.63 | 0.19 | 7.89 | 0.23 | 1.68 | 2.52 | 9.74 | 4.53 | 0.24 |
| CCCCNc1ncc2c(-c3ccc(CN4CCN(C)CC4)cc3)cn([C@H]3CC[C@H](O)CC3)c2n1 | 18.4 | 0.6 | 0.12 | 8.3 | 10.8 | 6.64 | 10.5 | 12.3 | 4.63 | 0.42 |
| O=C(NOCCO)c1ccc2cncn2c1Nc1ccc(I)cc1F | 0.53 | 0.01 | 0.75 | -0.37 | 0.29 | -0.24 | 0.06 | -0.73 | -1.85 | 0.39 |
| COc1ccccc1-c1cc(Nc2cccc(CS(N)(=O)=O)c2)ncn1 | 3.96 | 0.61 | 0.43 | 0.77 | 0.57 | 0.51 | 0.56 | 1.63 | 2.33 | 0.8 |
| O=C(/C=C/c1ccc2ccccc2n1)c1ccncc1 | 4.53 | -0.52 | 0.27 | -1.09 | 0.7 | 0.7 | 0.37 | 4.4 | 4.06 | 2.67 |
| Cc1c(C(=O)N2CCOc3ccc(-c4ccc(N)nc4)cc3C2)ccc(S(C)(=O)=O)c1F | 0.79 | 0.21 | 0.5 | 0.38 | 0.27 | 0.12 | 0.24 | 0.73 | 0.22 | 0.43 |
| CCOc1ccn(-c2ccc(F)cc2)c(=O)c1C(=O)Nc1ccc(Oc2ccnc(N)c2Cl)c(F)c1 | 1.27 | 0.13 | 0.16 | 0.96 | 0.05 | 0.3 | 0.47 | 1.17 | 1.53 | 2.01 |
